# Source: PMC7862700, “An all-to-all approach to the identification of sequence-specific readers for epigenetic DNA modifications on cytosine”
# How the values were obtained:
# Assay in all cases: DAPPL (digital affinity profiling via proximity ligation, sequencing); 10 mM Tris-HCl pH 7.5, 50 mM NaCl, 1 mM DTT, 4% glycerol, room temperature, 30 min; GST-TFs on glutathione beads, 16-mer random dsDNA library, 0.1% formaldehyde crosslink after washing; high values mean tight binding
# FLI1 = target: T1, FLI1 (Homo sapiens, UniProt Q01543 1-452); details: protein: recombinant; tags: N-terminal GST; dsDNA, one strand shown
# T1 sequence: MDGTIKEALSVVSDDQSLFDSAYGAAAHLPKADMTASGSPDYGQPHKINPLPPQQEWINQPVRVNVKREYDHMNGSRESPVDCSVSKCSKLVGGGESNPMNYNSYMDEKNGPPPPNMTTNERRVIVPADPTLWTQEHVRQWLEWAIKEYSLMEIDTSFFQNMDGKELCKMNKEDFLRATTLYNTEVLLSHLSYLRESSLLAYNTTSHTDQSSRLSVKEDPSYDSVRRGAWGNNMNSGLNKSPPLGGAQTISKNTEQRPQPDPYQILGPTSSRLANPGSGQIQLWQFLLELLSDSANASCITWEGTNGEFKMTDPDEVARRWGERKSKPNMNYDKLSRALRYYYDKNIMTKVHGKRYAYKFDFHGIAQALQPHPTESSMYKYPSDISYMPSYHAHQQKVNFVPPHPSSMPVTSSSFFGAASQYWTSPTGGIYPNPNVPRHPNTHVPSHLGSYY
# In short: (§1)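 Human transcription factors carrying a GST fusion were produced in yeast, bound to glutathione beads, tagged with DNA barcodes and pooled together with a tag-only sample. Each pool was held with 200 nmole of a random double-stranded 16-mer DNA library in Tris/NaCl/DTT/glycerol buffer for 30 min at room temperature, then washed, crosslinked in 0.1% formaldehyde, proximity-ligated with BsaI/T4 ligase (1 h, 37 °C), PCR-amplified and sequenced on an Illumina NextSeq500. Binding signal is the read frequency of each hexamer for a given factor divided by its frequency in the tag-only sample.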
# ELK1 = target: T2, ELK1 (Homo sapiens, UniProt P19419 1-428); details: protein: recombinant; tags: N-terminal GST; dsDNA, one strand shown
# T2 sequence: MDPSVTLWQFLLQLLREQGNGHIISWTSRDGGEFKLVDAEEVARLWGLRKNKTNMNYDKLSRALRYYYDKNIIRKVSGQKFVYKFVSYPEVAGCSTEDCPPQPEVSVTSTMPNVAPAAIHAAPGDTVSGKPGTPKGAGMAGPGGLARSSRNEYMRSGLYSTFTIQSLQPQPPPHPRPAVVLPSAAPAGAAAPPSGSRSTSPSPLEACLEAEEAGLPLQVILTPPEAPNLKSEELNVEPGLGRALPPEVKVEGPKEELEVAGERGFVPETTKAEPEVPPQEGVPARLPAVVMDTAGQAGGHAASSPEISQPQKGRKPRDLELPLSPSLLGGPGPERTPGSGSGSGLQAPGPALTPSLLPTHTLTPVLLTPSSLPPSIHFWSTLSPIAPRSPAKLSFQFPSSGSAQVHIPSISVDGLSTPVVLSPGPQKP
# In short: as §1
# GABPA = target: T3, GABPA (Homo sapiens, UniProt Q06546 1-454); details: protein: recombinant; tags: N-terminal GST; dsDNA, one strand shown
# T3 sequence: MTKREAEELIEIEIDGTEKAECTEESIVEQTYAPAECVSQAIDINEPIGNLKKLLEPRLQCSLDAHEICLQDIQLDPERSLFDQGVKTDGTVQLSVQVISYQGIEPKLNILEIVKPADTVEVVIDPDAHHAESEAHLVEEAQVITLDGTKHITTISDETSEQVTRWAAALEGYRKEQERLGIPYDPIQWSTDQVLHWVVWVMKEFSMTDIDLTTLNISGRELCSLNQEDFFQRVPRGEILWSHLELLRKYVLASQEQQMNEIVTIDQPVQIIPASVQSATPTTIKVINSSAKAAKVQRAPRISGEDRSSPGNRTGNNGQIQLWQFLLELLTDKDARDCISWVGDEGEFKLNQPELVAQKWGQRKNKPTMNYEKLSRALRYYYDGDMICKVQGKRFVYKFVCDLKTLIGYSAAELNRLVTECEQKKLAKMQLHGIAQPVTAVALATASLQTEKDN
# In short: as §1
# ERG = target: T4, ERG (Homo sapiens, UniProt P11308 1-479); details: protein: recombinant; tags: N-terminal GST; dsDNA, one strand shown
# T4 sequence: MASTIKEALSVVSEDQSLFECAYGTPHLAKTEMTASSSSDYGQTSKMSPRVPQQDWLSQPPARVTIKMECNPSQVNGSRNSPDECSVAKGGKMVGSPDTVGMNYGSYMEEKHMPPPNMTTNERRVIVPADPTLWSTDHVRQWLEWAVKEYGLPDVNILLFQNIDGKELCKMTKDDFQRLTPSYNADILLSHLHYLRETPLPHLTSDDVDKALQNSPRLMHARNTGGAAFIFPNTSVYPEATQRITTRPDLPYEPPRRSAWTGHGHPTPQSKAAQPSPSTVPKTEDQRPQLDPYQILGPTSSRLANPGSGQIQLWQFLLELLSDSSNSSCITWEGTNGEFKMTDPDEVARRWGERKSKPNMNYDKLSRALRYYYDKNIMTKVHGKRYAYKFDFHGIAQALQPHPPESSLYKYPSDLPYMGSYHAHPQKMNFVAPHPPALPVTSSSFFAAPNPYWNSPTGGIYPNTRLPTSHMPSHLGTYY
# In short: as §1
# ELF1 = ELF1 (Homo sapiens, UniProt P32519 1-619); details: protein: recombinant; tags: N-terminal GST; dsDNA, one strand shown
# In short: as §1
# EHF = target: T5, EHF (Homo sapiens, UniProt Q9NZC4 1-300); details: protein: recombinant; tags: N-terminal GST; dsDNA, one strand shown
# T5 sequence: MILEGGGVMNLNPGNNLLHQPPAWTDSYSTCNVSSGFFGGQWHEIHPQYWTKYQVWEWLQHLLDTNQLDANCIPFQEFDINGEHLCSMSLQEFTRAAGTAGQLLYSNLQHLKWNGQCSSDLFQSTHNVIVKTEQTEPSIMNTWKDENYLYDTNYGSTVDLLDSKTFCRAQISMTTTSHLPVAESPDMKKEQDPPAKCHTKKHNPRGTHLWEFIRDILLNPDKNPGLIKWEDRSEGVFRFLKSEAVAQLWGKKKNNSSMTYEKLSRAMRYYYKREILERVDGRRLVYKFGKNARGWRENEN
# In short: as §1
# SPI1 = SPI1 (Homo sapiens, UniProt P17947 1-270); details: protein: recombinant; tags: N-terminal GST; dsDNA, one strand shown
# In short: as §1
# SPIB = SPIB (Homo sapiens, UniProt Q01892 1-262); details: protein: recombinant; tags: N-terminal GST; dsDNA, one strand shown
# In short: as §1
# ELK3 = target: T6, ELK3 (Homo sapiens, UniProt P41970 1-407); details: protein: recombinant; tags: N-terminal GST; dsDNA, one strand shown
# T6 sequence: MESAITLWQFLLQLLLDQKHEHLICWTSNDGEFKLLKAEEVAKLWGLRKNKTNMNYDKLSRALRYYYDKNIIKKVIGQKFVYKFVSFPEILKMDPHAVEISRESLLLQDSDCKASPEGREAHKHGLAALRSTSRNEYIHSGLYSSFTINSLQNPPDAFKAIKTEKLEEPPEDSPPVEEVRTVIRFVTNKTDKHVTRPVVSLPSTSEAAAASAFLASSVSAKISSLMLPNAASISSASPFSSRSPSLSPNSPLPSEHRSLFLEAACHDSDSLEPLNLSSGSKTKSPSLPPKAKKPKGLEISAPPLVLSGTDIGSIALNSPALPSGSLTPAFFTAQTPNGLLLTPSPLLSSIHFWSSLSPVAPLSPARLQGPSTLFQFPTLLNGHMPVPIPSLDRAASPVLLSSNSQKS
# In short: as §1
# FEV = target: T7, FEV (Homo sapiens, UniProt Q99581 1-238); details: protein: recombinant; tags: N-terminal GST; dsDNA, one strand shown
# T7 sequence: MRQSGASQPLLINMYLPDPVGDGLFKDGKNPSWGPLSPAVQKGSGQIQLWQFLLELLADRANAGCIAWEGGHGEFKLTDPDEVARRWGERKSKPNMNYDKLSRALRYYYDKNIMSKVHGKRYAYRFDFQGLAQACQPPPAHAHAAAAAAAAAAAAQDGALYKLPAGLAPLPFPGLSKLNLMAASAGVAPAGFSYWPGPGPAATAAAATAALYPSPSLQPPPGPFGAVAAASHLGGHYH
# In short: as §1
# ETV5 = ETV5 (Homo sapiens, UniProt P41161 1-510); details: protein: recombinant; tags: N-terminal GST; dsDNA, one strand shown
# In short: as §1
# HSF1 = HSF1 (Homo sapiens, UniProt Q00613 1-529); details: protein: recombinant; tags: N-terminal GST; chain copies: 3; dsDNA, one strand shown
# In short: as §1
# SPIC = target: T8, SPIC (Homo sapiens, UniProt Q8N5J4 1-248); details: protein: recombinant; tags: N-terminal GST; dsDNA, one strand shown
# T8 sequence: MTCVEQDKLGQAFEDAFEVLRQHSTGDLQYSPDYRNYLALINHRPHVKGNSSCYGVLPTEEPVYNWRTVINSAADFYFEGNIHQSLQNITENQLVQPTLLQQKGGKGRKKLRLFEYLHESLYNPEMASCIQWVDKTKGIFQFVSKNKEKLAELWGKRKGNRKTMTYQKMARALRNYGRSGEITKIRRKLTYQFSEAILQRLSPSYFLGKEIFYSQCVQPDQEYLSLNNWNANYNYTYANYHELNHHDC
# In short: as §1
# ELF4 = ELF4 (Homo sapiens, UniProt Q99607 1-663); details: protein: recombinant; tags: N-terminal GST; dsDNA, one strand shown
# In short: as §1
# ELK4 = target: T9, ELK4 (Homo sapiens, UniProt P28324-2 1-405); details: protein: recombinant; tags: N-terminal GST; dsDNA, one strand shown
# T9 sequence: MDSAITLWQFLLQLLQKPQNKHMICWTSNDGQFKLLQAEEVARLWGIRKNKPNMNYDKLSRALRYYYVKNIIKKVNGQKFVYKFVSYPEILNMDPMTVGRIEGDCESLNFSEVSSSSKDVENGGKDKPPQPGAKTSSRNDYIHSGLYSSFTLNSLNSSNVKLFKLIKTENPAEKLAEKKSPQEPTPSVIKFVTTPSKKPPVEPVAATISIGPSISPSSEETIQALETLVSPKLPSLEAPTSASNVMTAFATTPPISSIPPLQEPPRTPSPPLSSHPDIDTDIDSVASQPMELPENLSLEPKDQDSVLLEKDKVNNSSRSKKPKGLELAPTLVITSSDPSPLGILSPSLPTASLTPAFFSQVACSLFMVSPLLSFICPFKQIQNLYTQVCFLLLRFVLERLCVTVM
# In short: as §1
# ETV2 = target: T10, ETV2 (Homo sapiens, UniProt O00321 1-342); details: protein: recombinant; tags: N-terminal GST; dsDNA, one strand shown
# T10 sequence: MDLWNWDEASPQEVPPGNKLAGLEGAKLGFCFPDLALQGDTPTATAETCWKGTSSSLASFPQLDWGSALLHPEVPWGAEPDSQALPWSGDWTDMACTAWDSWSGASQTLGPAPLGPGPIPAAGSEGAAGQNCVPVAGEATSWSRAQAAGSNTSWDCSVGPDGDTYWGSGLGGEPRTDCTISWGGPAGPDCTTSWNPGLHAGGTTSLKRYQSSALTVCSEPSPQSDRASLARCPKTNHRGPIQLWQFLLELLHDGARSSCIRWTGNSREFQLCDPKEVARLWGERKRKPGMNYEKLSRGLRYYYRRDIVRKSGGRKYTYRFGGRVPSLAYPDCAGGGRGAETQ
# In short: as §1
# ELF3 = target: T11, ELF3 (Homo sapiens, UniProt P78545 1-371); details: protein: recombinant; tags: N-terminal GST; dsDNA, one strand shown
# T11 sequence: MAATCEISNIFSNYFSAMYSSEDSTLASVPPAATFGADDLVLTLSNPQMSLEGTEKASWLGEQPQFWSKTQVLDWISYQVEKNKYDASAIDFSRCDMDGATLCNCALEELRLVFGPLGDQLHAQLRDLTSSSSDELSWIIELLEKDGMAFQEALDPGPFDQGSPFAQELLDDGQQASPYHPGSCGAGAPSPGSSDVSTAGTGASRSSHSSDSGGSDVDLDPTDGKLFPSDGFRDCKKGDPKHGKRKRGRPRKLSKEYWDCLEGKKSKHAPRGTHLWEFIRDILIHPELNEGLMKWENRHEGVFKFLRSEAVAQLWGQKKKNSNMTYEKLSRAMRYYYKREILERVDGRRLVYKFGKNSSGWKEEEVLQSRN
# In short: as §1
# CRX = CRX (Homo sapiens, UniProt O43186 1-299); details: protein: recombinant; tags: N-terminal GST; dsDNA, one strand shown
# In short: as §1
# ETV1 = ETV1 (Homo sapiens, UniProt P50549 1-477); details: protein: recombinant; tags: N-terminal GST; dsDNA, one strand shown
# In short: as §1
# Sequence of ETV5 (P41161 whole entry): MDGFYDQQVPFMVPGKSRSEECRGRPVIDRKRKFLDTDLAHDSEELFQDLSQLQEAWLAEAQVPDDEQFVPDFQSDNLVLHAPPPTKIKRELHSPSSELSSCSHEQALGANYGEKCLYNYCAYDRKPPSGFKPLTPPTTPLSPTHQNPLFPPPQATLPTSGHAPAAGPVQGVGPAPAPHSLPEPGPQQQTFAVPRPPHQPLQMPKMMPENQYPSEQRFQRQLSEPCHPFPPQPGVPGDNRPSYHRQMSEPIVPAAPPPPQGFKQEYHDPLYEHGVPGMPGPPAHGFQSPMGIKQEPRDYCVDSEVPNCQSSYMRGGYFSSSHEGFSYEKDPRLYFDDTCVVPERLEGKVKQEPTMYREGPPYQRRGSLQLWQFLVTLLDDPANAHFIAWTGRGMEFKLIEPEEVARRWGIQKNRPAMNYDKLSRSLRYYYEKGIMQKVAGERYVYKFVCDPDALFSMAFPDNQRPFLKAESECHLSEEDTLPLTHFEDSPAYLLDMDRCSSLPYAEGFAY
# Sequence of HSF1 (Q00613 whole entry): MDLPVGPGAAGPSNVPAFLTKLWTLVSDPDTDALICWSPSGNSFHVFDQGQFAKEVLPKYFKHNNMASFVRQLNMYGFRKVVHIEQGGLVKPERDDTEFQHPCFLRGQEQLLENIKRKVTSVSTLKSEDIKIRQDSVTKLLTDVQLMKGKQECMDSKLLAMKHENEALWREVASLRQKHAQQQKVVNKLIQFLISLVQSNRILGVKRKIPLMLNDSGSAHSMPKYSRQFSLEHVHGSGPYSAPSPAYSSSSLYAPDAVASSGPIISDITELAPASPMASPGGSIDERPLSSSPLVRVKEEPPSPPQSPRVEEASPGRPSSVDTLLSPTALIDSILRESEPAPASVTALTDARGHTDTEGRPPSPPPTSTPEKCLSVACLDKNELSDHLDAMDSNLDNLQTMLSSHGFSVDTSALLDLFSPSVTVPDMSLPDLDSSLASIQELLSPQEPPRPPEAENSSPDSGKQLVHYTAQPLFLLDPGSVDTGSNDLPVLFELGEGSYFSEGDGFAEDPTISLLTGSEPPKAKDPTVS
# Sequence of CRX (O43186 whole entry): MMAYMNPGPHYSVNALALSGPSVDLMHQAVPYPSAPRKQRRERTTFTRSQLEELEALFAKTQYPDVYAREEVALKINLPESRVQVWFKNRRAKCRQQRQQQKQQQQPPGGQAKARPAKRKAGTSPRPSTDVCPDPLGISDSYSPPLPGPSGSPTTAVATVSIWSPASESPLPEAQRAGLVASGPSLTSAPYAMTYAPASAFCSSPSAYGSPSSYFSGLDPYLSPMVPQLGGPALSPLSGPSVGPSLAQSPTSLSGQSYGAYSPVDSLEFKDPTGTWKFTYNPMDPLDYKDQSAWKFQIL
# Sequence of ELF4 (Q99607 whole entry): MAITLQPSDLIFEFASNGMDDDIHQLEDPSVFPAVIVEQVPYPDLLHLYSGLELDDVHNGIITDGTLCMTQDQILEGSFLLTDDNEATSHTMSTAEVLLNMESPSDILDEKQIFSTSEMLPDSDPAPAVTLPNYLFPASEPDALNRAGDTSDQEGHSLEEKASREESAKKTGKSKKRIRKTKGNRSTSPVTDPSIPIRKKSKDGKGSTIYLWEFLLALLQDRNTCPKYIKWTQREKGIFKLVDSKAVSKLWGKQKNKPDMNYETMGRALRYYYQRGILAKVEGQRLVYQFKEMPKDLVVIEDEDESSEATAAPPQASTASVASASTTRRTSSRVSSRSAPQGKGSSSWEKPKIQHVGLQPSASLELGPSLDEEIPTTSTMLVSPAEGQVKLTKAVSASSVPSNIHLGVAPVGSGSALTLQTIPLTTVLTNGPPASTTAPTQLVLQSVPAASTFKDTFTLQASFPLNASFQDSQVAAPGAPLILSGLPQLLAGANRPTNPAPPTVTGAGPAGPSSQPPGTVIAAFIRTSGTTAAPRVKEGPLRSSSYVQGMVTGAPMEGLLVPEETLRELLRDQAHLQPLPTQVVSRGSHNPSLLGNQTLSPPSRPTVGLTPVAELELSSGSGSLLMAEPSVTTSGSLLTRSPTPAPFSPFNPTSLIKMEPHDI
# Sequence of SPIB (Q01892 whole entry): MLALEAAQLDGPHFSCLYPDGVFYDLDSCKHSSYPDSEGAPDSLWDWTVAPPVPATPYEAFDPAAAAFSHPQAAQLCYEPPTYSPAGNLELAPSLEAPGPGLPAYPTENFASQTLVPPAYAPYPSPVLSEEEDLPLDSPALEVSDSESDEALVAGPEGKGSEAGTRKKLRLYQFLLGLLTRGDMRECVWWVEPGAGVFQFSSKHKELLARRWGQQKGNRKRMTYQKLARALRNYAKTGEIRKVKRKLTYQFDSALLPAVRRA
# Sequence of ELF1 (P32519 whole entry): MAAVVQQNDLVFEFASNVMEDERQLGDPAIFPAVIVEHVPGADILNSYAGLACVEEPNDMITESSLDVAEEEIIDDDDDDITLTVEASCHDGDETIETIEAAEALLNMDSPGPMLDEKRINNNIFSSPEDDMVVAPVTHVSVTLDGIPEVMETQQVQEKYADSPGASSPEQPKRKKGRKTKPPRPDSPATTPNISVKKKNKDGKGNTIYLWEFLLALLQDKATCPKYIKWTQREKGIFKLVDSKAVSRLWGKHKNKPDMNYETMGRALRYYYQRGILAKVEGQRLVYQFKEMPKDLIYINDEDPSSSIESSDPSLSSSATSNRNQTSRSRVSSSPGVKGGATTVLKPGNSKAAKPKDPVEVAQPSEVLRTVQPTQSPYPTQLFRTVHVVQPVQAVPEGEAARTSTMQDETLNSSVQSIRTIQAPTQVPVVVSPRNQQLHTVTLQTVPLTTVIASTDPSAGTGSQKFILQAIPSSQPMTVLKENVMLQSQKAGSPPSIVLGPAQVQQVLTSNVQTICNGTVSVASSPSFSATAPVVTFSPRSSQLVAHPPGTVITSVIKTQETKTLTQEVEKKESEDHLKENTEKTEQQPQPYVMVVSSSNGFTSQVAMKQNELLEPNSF
# Sequence of ETV1 (P50549 whole entry): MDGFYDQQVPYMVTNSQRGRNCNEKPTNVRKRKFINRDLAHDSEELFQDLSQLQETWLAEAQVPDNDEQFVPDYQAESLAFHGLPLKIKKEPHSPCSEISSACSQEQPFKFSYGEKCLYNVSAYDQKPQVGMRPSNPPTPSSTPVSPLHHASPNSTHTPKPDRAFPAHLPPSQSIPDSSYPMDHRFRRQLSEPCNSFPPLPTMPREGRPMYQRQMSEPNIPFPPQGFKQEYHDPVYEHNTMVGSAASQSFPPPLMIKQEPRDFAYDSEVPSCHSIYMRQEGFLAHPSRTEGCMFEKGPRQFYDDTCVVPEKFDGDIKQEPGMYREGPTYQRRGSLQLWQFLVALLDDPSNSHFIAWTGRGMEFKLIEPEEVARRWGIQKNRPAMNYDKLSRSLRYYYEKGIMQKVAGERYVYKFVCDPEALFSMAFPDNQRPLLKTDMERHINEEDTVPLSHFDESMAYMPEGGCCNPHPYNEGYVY
sequence,measurement,setting,value
ACCTGC,binding signal,FLI1,"1.37 fold enrichment (6-mer frequency, TF over GST control)"
same,binding signal,ELK1,"1.52 fold enrichment (6-mer frequency, TF over GST control)"
same,binding signal,GABPA,"1.39 fold enrichment (6-mer frequency, TF over GST control)"
same,binding signal,ERG,"1.39 fold enrichment (6-mer frequency, TF over GST control)"
same,binding signal,ELF1,"1.54 fold enrichment (6-mer frequency, TF over GST control)"
same,binding signal,EHF,"1.67 fold enrichment (6-mer frequency, TF over GST control)"
same,binding signal,SPI1,"1.46 fold enrichment (6-mer frequency, TF over GST control)"
same,binding signal,SPIB,"1.39 fold enrichment (6-mer frequency, TF over GST control)"
same,binding signal,ELK3,"1.33 fold enrichment (6-mer frequency, TF over GST control)"
same,binding signal,FEV,"1.5 fold enrichment (6-mer frequency, TF over GST control)"
same,binding signal,ETV5,"1.53 fold enrichment (6-mer frequency, TF over GST control)"
same,binding signal,HSF1,"1.27 fold enrichment (6-mer frequency, TF over GST control)"
same,binding signal,SPIC,"1.22 fold enrichment (6-mer frequency, TF over GST control)"
same,binding signal,ELF4,"1.47 fold enrichment (6-mer frequency, TF over GST control)"
same,binding signal,ELK4,"1.59 fold enrichment (6-mer frequency, TF over GST control)"
same,binding signal,ETV2,"1.39 fold enrichment (6-mer frequency, TF over GST control)"
same,binding signal,ELF3,"1.65 fold enrichment (6-mer frequency, TF over GST control)"
same,binding signal,CRX,"1.22 fold enrichment (6-mer frequency, TF over GST control)"
same,binding signal,ETV1,"1.57 fold enrichment (6-mer frequency, TF over GST control)"
